# In PMC4336329 (PLoS ONE, 2015):
# The whole screen tested about 310,000 compounds, of which about 14,000 (4.5%) showed an effect of 50% or more. Effects have a minus sign here. The entries come from a sample that favours strong results as a whole.
# Molecular target: human ether-à-go-go-related gene (hERG) potassium channel (human, UniProt Q12809)
# Test: primary screen, population patch clamp on CHO cells stably expressing hERG; higher = less effect of the substance
# 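Also: peak tail current of the secondary pulse compared with the same well before compound.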
# Chain of human ether-à-go-go-related gene (hERG) potassium channel (Q12809 whole entry, looked up): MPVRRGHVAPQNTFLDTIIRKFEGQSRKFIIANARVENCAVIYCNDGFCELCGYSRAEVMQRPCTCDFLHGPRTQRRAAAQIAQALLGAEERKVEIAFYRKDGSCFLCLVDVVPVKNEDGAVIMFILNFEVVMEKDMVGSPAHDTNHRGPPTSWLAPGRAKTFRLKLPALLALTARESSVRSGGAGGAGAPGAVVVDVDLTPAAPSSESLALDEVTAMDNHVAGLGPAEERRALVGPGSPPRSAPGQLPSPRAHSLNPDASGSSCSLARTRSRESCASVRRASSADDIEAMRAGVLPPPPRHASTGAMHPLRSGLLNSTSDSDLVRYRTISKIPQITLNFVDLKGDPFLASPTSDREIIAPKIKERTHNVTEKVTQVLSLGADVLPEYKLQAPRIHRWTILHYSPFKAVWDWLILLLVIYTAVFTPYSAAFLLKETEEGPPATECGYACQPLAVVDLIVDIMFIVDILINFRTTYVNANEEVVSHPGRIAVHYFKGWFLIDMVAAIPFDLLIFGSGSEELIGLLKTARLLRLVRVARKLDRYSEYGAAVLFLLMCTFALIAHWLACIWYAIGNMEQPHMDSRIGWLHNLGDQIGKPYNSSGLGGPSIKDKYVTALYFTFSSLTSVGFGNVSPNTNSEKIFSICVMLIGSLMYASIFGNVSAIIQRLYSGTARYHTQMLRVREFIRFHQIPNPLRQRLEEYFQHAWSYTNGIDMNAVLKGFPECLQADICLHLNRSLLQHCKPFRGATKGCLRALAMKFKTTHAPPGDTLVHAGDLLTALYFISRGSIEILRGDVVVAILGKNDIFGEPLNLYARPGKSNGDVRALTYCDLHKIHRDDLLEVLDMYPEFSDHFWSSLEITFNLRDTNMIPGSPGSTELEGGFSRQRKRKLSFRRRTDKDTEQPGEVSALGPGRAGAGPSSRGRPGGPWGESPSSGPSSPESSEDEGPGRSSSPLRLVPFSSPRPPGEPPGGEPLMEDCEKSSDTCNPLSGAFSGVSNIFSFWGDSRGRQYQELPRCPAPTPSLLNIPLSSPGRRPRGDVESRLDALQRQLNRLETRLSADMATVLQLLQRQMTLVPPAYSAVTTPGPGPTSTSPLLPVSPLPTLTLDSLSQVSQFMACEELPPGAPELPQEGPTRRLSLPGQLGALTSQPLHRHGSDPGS
row,SMILES,"hERG current change (%, negative = inhibition) at 10uM"
1,Cc1ccc(Cn2c(SCCN3CCOCC3)nc3c2c(=O)n(C)c(=O)n3C)cc1,-28%
2,Cc1ccccc1C(=O)c1cccn1CC(=O)NCCC1=CCCCC1,20.5%
3,Cn1c(CCC(=O)OCC(=O)Nc2ccc(Oc3ccccc3)cc2)nc(=O)c2ccccc21,-53.3%
4,O=C(NC(=S)Nc1ccc(S(=O)(=O)N2CCCCCC2)cc1)c1cccs1,-5.3%
5,CCn1ccnc1CN(C)Cc1cn(-c2ccc(C)cc2)nc1-c1ccc(F)cc1,-39.9%
6,Cc1ccc(NC(=O)COC(=O)C2CCN(c3ccc(C(F)(F)F)cn3)CC2)cc1,-1.26%
7,O=C(c1ccc(-c2ccccc2)cc1)C1CCCN(C(=O)c2ccncc2)C1 (stereo not drawn),-13.4%
8,CCCN(CCC)c1ncnc2nc[nH]c12,-7.36%
9,CCCN1Cc2cccc(C(=O)N3CCN(c4cc(Cl)ccc4C)CC3)c2C1=O,-52.5%
10,O=C(/C=C/c1cccc(F)c1)Nc1cc(S(=O)(=O)N2CCOCC2)ccc1N1CCCC1,-57.7%
11,O=C(O)CCn1cc(/C=C2\SC(=S)NC2=O)c(-c2ccccc2)n1,21.8%
12,CCOc1ccccc1-n1c(SCC(=O)Nc2ccccc2C(=O)O)nc2ccccc2c1=O,8.39%
13,O=C(CCc1nnc2ccc(NCc3ccc(F)cc3)nn12)NC1CCCC1,-0.461%
14,O=C(Nc1ccc(F)cc1F)c1ccco1,2.94%
15,Cc1cc(-c2ccco2)n(CC(=O)NCc2ccco2)n1,8.48%
16,CC1CCN(S(=O)(=O)c2cccc(-c3cn4cc(Cl)ccc4n3)c2)CC1,-5.86%
17,CC(C(=O)Nc1ccc(Br)cc1C(=O)c1ccccc1)N1CCCCC1 (stereo not drawn),-24.8%
18,CCS(=O)(=O)c1nc(S(=O)(=O)c2ccc(C)cc2)c(NCCCN2CCCC2=O)s1,-11.3%
19,O=C(O)c1ccc(NS(=O)(=O)c2cc(Cl)sc2Cl)cc1,21.3%
20,CCS(=O)(=O)Nc1cccc(C2=NN(S(C)(=O)=O)C(c3cccs3)C2)c1 (stereo not drawn),-11.1%
21,CCOC(=O)C1(CCOc2ccccc2)CCN(Cc2cccc(OC)c2O)CC1,-70.5%

row,SMILES,"hERG current change (%, negative = inhibition) at 10uM"
1,O=C(O)C1CC(=O)N(CCc2ccc(F)cc2)C1 (stereo not drawn),-8.39%
2,Cc1cccc(OCCn2c(NC(=O)c3ccco3)nc3ccccc32)c1,12.5%
3,O=C(NC12CC3CC(CC(C3)C1)C2)c1ccccc1,6.99%
4,Cc1cccc(CCNc2nc3ccc(C)cc3n3cnnc23)c1,17.3%
5,Cn1ccnc1C(O)c1cc(C(C)(C)C)c(O)c(C(C)(C)C)c1 (stereo not drawn),-37.3%
6,Cc1ccccc1CS(=O)(=O)CCC(=O)NCCCN1CCN(c2ccccc2F)CC1,-59.3%
7,CC(C)(C)c1[nH]nc2c1C(C1C=CCCC1)C(C#N)=C(N)O2 (stereo not drawn),-11%
8,O=C(C[n+]1cccc(CNC(=O)c2ccc(OC(F)F)cc2)c1)c1ccccc1.[Cl-],-14.7%
9,CCC12CN3CCN(CC(C3)/C1=N/NC(N)=O)C2,21%
10,O=C(COc1ncnc2ccc(Br)cc12)NC1CCCC1,2.91%
11,CCN1CCc2c(sc(NC(=O)c3ccc(S(=O)(=O)N4CCOCC4)cc3)c2C(N)=O)C1,-21.9%
12,CC(Sc1nc2ccccc2c(=O)n1Cc1ccco1)C(=O)c1ccccc1 (stereo not drawn),-53.9%
13,COc1ccc(NC(=O)c2nnn(CC(=O)Nc3ccccc3OC)c2N)c(OC)c1,0.272%
14,O=C(c1ccc(F)cc1)N1CCC(C(=O)N2CCN(S(=O)(=O)c3cccc([N+](=O)[O-])c3)CC2)CC1,-34.5%
15,CC(C)(C)CC(C)(C)NCC(=O)Nc1c2c(nc3ccccc13)CCC2.O=C(O)C(=O)O,-3.35%
16,O=C(CSc1ncc(C(=O)O)n1-c1ccc(F)cc1)NCc1ccc2c(c1)OCO2,35.8%
17,CC(C)(C)n1cnc2cc(NC(=O)c3ccc(Cl)cc3)ccc21,-59.1%
18,O=C1c2ccccc2C(=O)N1COc1ccc(S(=O)(=O)N2CCOCC2)cc1[N+](=O)[O-],-22.8%
19,CC(=O)c1cccc(NC(=S)NC(=O)c2ccccc2Br)c1,10.9%
20,COc1cc(CNCCNCC(C)O)ccc1OCc1ccc(Cl)nc1 (stereo not drawn),-8.7%
21,COc1ccc(NC(=O)/C(=C/c2cccs2)NC(=O)c2ccco2)cc1,-21.1%

row,SMILES,"hERG current change (%, negative = inhibition) at 10uM"
1,CCCCN(C)C(=O)c1oc2ccc(S(=O)(=O)N3CCCCCC3)cc2c1C,-15.9%
2,CCOc1ccccc1CN1CCN(Cc2c[nH]c3ccccc23)CC1CCO (stereo not drawn),-6.71%
3,O=C(COc1ccc(Cl)cc1)N1CCN(C(=O)c2cccc(F)c2)CC1,-58.5%
4,CCN(CC)CCCN(C(=O)c1ccco1)c1nc(-c2ccc(C)cc2)cs1.Cl,-84.1%
5,CCN1C(=O)/C(=C/c2ccc3c(c2)CCN3CCCCl)C(=O)NC1=S,-3.76%
6,COc1ccc(-c2oc3ncnc(NCCCN4CCOCC4)c3c2-c2ccc(OC)cc2)cc1,2.49%
7,CSc1cccc(CN2CCCC(CNC(=O)c3ccco3)C2)c1 (stereo not drawn),-91.9%
8,COc1ccc(C2C(CN3CCOCC3)C(=O)N2c2ccccc2)cc1 (stereo not drawn),9.52%
9,Cc1ccc2nc(C)c3c(c2c1)OC(C(C)(Cl)Br)C3 (stereo not drawn),-16.5%
10,O=C(O)CC1Sc2ccccc2NC1=O (stereo not drawn),-13.4%
11,COc1ccc(OC)c(NC(=O)CSc2nc3ccccc3c(=O)n2CCNC(C)=O)c1,-2.83%
12,CC(=O)Nc1ccc(NC(=O)C2CCN(C(=O)C3CC(=O)N(c4ccc(C)cc4)C3)CC2)cc1 (stereo not drawn),12.4%
13,O=C(c1cccc2ccccc12)N1CCN(c2ccccc2F)CC1,-9.72%
14,C=CCn1c(SCc2ccc(OC)cc2)nnc1-c1cccnc1,-26.9%
15,Cc1cccc(N(CC(=O)N2CCCC2)S(=O)(=O)c2ccccc2)c1,-34.7%
16,COc1cccc(Nc2nc(N)nc(CCl)n2)c1,0.476%
17,C=CCOCCN(C)C1=NS(=O)(=O)c2cc([N+](=O)[O-])ccc21,-19.8%
18,CCCOc1ccc(NC(=O)C2CC(=O)N3CCCN=C3S2)cc1 (stereo not drawn),-11%
19,COc1ccc(N2CCN(C(CNS(=O)(=O)c3cc(F)ccc3F)c3cccnc3)CC2)cc1 (stereo not drawn),-69%
20,Cc1ccc(Cn2cc(C(=O)c3ccc(F)cc3)c(=O)c3cc4c(cc32)OCCO4)cc1,-57.1%
21,Cc1cc(Cn2nc(C(=O)NCc3cccc(C(F)(F)F)c3)cc2-c2ccccc2)on1,-57%
